# System: FLX1 + dox-induced PRKAR1A G325D
# Test: difference in log2 fold change of viability vs plate median (dox-induced PRKAR1A G325D minus uninduced); higher = compound less effective when PKA is inhibited
# Conditions: concentration: not stated (2 or 5 uM); 5 days
# Experimental: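 For each plate a log2 fold change vs the plate median was derived, and the values without dox were subtracted from those with dox, averaged over three biological replicates.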
row,Structure (SMILES),difference in log2 fold change of viability
1,C=CC(=O)Nc1cc(Nc2nccc(-c3cn(C)c4ccccc34)n2)c(OC)cc1N(C)CCN(C)C [Osimertinib (AZD9291)],-0.173
2,Cn1c(=O)c(F)c(Nc2ccc(I)cc2F)c2c(=O)n(C[C@@H](O)CO)cnc21,-1.3
3,Cc1ccc(Nc2nccc(N(C)c3ccc4c(C)n(C)nc4c3)n2)cc1S(N)(=O)=O [Pazopanib],0.0453
4,"CC[C@H](Nc1ncnc2[nH]cnc12)c1nc2cccc(F)c2c(=O)n1-c1ccccc1 [Idelalisib (CAL-101, GS-1101)]",0.00653
5,C=CC(=O)Nc1cccc(Nc2nc(Nc3ccc(NC4CN(CCF)C4)cc3OC)ncc2C(F)(F)F)c1,-0.839
